PubChem BioAssay (NCI)
Compounds without any hit were thinned out: in the full panel of roughly 83,000, 20% have a hit.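 Percent growth is the endpoint: 0 to 100 indicates growth inhibition (40 means 60% inhibition), 0 means no net growth, and negative values indicate cell death.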 A number with no mark means an inactive call. Active and inactive are the calls of the source. How the source made its calls: active means growth percent below 10; inactive means the rest.

Test system: HL-60(TB) leukemia
Assay: NCI-60 one-dose screen, 48 h (100 = growth as untreated, 0 = no growth, -100 = all killed)
Details: 10 µM unless noted

| SMILES | growth |
| --- | --- |
| CC[C@@H]1C(=O)N(C)c2cnc(Nc3ccc(C(=O)NC4CCN(C)CC4)cc3OC)nc2N1C1CCCC1 | -42.1% (active) |
| N#C/C(=C\c1c(-c2ccccc2)[nH]c2ccccc12)C(=O)c1ccccc1 | 2.79% (active) |
| CC(C)c1ccc(NC(=O)Nc2ccc(NC(=O)c3ccccc3N)cc2)cc1 | 50.1% |
| Cl.Fc1c[c-]c(-c2ccccn2)c(F)c1.[Pt].c1ccc(P(c2ccccc2)C([PH+](c2ccccc2)c2ccccc2)[PH+](c2ccccc2)c2ccccc2)cc1 | 8.71% (active) |
| CN(C)c1ccc(N=C2C=CC(=O)C=C2)cc1 | 111% |
| COc1cc(NC(C)CCCN2C(=O)c3ccccc3C2=O)c2nc(C)ccc2c1OC (stereo unspecified) | 69.6% |
| O=[N+]([O-])c1ccc(N/N=C(\C(=N/Nc2ccc([N+](=O)[O-])cc2[N+](=O)[O-])c2ccccc2)c2ccccc2)c([N+](=O)[O-])c1 | 80.5% |
| NC(=O)c1cc(I)ccc1NC(=O)/C=C/c1ccccc1 | 0.952% (active) |
| NC(N)=NC(N)=Nc1cc2ccccc2c2ccccc12 | 28.8% |
| N#C/C(=C\c1ccc([N+](=O)[O-])cc1)n1nnc2cc(F)c(F)cc21 | -27% (active) |
| COc1cc(C2CC(c3ccc(Cl)cc3)=NN2C(C)=O)ccc1Oc1nc2c(c(=O)n(C)c(=O)n2C)n1C (stereo unspecified) | 94.2% |
| CCOC(=O)n1cc(-c2nonc2-c2cn(C)c3ncccc23)c2cc(F)ccc21 | 92.8% |
| Cc1nc2sc(C(=O)Nc3cccc(Br)c3C)c(N)c2cc1C(O)c1ccccc1 (stereo unspecified) | -46.6% (active) |
| CCN(CC)CCNc1ncnc2c1cnn2-c1ccc(Cl)cc1 | 39.1% |
| C[C@H](NC(=O)[C@@H]1CSSC[C@@H](NC(=O)c2nc3ccccc3cc2O)C(=O)NCC(=O)N1C)c1ccccc1 | -27.6% (active) |
| Nc1nc(N)c2c(n1)NC(c1ccccc1)C1CCc3ccccc3C1=N2 (stereo unspecified) | -11.2% (active) |
| COC(=O)c1c2c(c(C)[n+]([O-])c1C)C(=O)C(NCc1ccc(Br)cc1)=CC2=O | -19.9% (active) |
| CCCCCCCCCCCCCCCCCCNC(=O)[C@H]1CSC(c2ccc(OC)cc2O)N1 (stereo partly specified) | 34.4% |

| SMILES | growth |
| --- | --- |
| FC(F)(F)c1ccc(CNc2ccc(Cc3c[nH]c4ncc(Cl)cc34)cn2)cn1 | 4.54% (active) |
| O=C(Nc1ccc(-c2ccc3c(c2)NC(=O)/C3=C\c2ccc[nH]2)cc1)NC1CC1 | 98.3% |
| Cn1c([N+](=O)[O-])cnc1C=C1C(=O)c2ccccc2C1=O | 4.69% (active) |
| CC(=O)NC1(C(=O)O)CCCC1 | 101% |
| Oc1cc2ccccc2c(-c2c(O)c(O)cc3ccccc23)c1O | 19.8% |
| C=C(C=O)C1CCC2(C(=O)O)CCC3(C)C(CCC4C5(C)CCC(O)C(C)(C)C5CCC43C)C12 (stereo unspecified) | 6.38% (active) |
| Cc1cccc2c1O/C(=C\c1ccc([N+](=O)[O-])o1)C2=O | -25.7% (active) |
| CS(=O)(=O)c1ccc(/C=C\C(=O)O)cc1 | 122% |
| CCOC(=O)C1C(=O)C=C(c2cnccn2)CC1c1ccc(OC)c(OC)c1 (stereo unspecified) | 63.9% |
| C=C1C(=O)O[C@H]2[C@H]1CC/C(Cn1cc(CNCCc3c[nH]c4ccc(Cl)cc34)nn1)=C\CC[C@@]1(C)O[C@@H]21 | -55.2% (active) |
| O=S(=O)(O)CC(O)CN1CCN(CCO)CC1 (stereo unspecified) | 96% |
| COC(=O)c1cc2oc(/C=N/NC(=O)c3cc4oc(-c5cccc(C(F)(F)F)c5)cc4[nH]3)cc2n1Cc1ccccc1 | 69.9% |
| CC[C@@H](C(=O)[C@@H](C)[C@@H](O)[C@H](C)[C@@H]1O[C@@H]([C@@H](CC)C(=O)O)CC[C@@H]1C)[C@H]1OC2(C=C[C@@H](O)[C@]3(CC[C@@](C)([C@H]4CC[C@](O)(CC)[C@H](C)O4)O3)O2)[C@H](C)C[C@@H]1C (stereo partly specified) | -45.6% (active) |
| Nc1nc2nnc(-c3ccccc3)c(-c3ccccc3)n2n1 | 146% |
| Cc1c(Cl)cccc1NC(=O)c1sc2nc3c(cc2c1N)C(=O)CCC3 | -1.76% (active) |
| O=C(Nc1ncc(Cc2ccc(Cl)cc2)s1)c1ccc2c(c1)OCCO2 | -49.3% (active) |
| Nc1c(C(=O)Nc2cccc3ccccc23)sc2nc3c(cc12)CCCCCC3 | -31% (active) |
| O=c1[nH]c2ccccc2cc1-c1nnc(Cc2ccccc2)o1 | 27.1% |
